Compound activity as filed in PubChem.
A selection: hits, their analogues and other compounds. The true share with any hit is near 0.4%.
Rac1 wt GTP bind: wildtype Rac1 GTP binding modulators, primary screen, biochemical, GST-Rac1 beads, flow cytometry, multiplex; Ras-related C3 botulinum toxin substrate 1 (Homo sapiens), P63000; 190,000 compounds, 0.27% hits; fluorescent GTP binding; actives lie on both sides; 0 = cold GTP competed, 100 = untreated; GTP binding activity (% of control), % at 10 µM; AID 757, 2007;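 active = GTP binding activity at least 20 points away from the 100% control level, either lower or higher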
Rab2A wt mod: modulators of GTP binding to Rab2A wildtype, primary screen, biochemical, dog, bead-based flow cytometry, multiplex; GTP binding activity, % at 10 µM; 190,000 compounds, 0.19% hits; Ras-related protein Rab-2A (Canis lupus familiaris), P61105; AID 760, 2007; GST-Rab2 wt beads, Bodipy-GTP binding;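 active = GTP binding activity at least 20 points away from 100%, either lowered or raised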;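 note: 0% = beads with excess unlabeled GTP and 100% = no-compound control corrected for plate trend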
Rac1 mut GTP: GTP binding modulators of activated mutant Rac1, primary screen, biochemical, bead-based flow cytometry, multiplex, fluorescent GTP. Ras-related C3 botulinum toxin substrate 1 (Homo sapiens), P63000. GST-Rac1 activated beads; actives lie on both sides; 100% means binding = to untreated wells. percent activity (GTP binding), % at 10 µM. 190,000 compounds, 0.11% hits. AID 764, 2007;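 active = GTP binding at least 20 percentage points away from the 100% baseline, in either direction, so actives lie on both sides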
Rab7 wt modul: modulators of GTP binding to Rab7, primary screen, biochemical, wildtype, multiplex bead flow cytometry; GST-Rab7 beads, fluorescent GTP binding; actives lie on both sides; untreated = 100%, excess cold GTP = 0%; GTP binding activity (percent of control), % at 10 µM; 190,000 compounds, 0.055% hits;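 active = fluorescent GTP binding to Rab7 beads changed by at least 20 points from the 100% baseline, either direction, mostly lower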;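 note: median green fluorescence of bound Bodipy-FL-GTP per Rab7 bead population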
Cdc42 wt: modulators of GTP binding to wildtype Cdc42, primary screen, biochemical, multiplex bead flow cytometry, Bodipy-GTP | Cell division control protein 42 homolog (Homo sapiens), P60953 | GST-Cdc42 beads; actives lie on both sides | percent activity (GTP binding), % at 10 µM | 190,000 compounds, 0.2% hits;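 active = percent activity GTP binding at least 20 points away from the 100% baseline, either down as inhibitor or up as activator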;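 note: median bead fluorescence of bound Bodipy-FL-GTP at 100 nM; 0% = excess unlabeled GTP control and 100% = no compound control; below 100% means less GTP binding so inhibitor and above means activator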
Target sequence (P60953 whole entry, looked up): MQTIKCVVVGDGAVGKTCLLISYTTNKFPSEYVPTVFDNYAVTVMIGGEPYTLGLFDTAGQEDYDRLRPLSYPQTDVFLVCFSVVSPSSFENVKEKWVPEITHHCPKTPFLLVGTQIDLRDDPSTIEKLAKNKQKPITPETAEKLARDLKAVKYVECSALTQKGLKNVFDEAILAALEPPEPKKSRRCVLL
HRas wt GTP bind: modulators of GTP binding to HRas wildtype, primary screen, biochemical, bead-based flow cytometry, multiplex; GTPase HRas (Homo sapiens), P01112; GST-Ras wt beads, Bodipy-FL-GTP binding; actives lie on both sides; GTP binding activity, % at 10 µM; 190,000 compounds, 0.14% hits; AID 759, 2007;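 active = GTP binding activity at least 20% away from the 100% baseline, either lowered as inhibitor or raised as activator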;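 note: 0% = unlabeled GTP competition control and 100% = no-compound control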
Target sequence (P01112 whole entry, looked up): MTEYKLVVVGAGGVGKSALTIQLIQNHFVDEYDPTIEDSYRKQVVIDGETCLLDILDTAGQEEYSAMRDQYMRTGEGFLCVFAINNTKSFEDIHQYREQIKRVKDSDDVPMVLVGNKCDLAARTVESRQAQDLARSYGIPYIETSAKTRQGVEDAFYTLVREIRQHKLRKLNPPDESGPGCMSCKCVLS
Starred values were filed as active, the others as inactive; x = no result shown; [ ] = dose if it differs, or a comment.

SMILES | Rac1 wt GTP bind | Rab2A wt mod | Rac1 mut GTP | Rab7 wt modul | Cdc42 wt | HRas wt GTP bind
Cn1cnnc1SCC(=O)NCCc1ccc(Cl)cc1Cl | 95.0 | 99.0 | 95.0 | 92.0 | 99.0 | 97.0
O=C(OC1CCCCC1)c1ccc(NC(=O)C2CCCCC2)cc1 | 99.0 | 99.0 | 99.0 | 95.0 | 79.0* | 97.0
O=C(/C=N/O)NCc1ccncc1 | 104.0 | 98.0 | 95.0 | 97.0 | 96.0 | 102.0
Cn1nc(C(=O)Nc2cccnc2)c2ccccc2c1=O | 85.0 | 69.0* | 86.0 | 92.0 | 73.0* | 74.0*
COc1cccc2sc(Nc3nc(-c4ccccn4)cs3)nc12 | 79.0* | 83.0 | 90.0 | 88.0 | 88.0 | 85.0
O=C(COc1ccc(Cl)cc1[N+](=O)[O-])N1CCCCCC1 | 96.0 | 99.0 | 93.0 | 104.0 | 98.0 | 97.0
O=C(N/N=C/c1ccc(-c2ccccc2[N+](=O)[O-])o1)c1cncc(Br)c1 | 72.0* | 83.0 | 89.0 | 89.0 | 89.0 | 84.0
Cc1ccc(NC(=S)NNC(=O)c2c(Cl)c(C)nn2C)cc1 | 100.0 | 99.0 | 97.0 | 96.0 | 100.0 | 99.0
Cc1ncn(-c2ccc(C(=O)Oc3ccccc3)cn2)n1 | 96.0 | 96.0 | 92.0 | 103.0 | 91.0 | 97.0
O=C(/C=C/c1ccccc1)NC(NC(=S)Nc1ccc(C(=O)O)cc1)C(Cl)(Cl)Cl (stereo unspecified) | 88.0 | 79.0* | 91.0 | 88.0 | 96.0 | 87.0
O=C(COC(=O)/C=C/c1ccc(Cl)cc1)Nc1ccc2c(c1)OCCO2 | 79.0* | 76.0* | 78.0* | 87.0 | 83.0 | 81.0
Cc1ccc(/C=C/C(=O)OCC(=O)NC(C)C)o1 | 99.0 | 98.0 | 94.0 | 100.0 | 99.0 | 98.0
COc1ccc2c3c(cccc13)C(=O)N(O)C2=O | 79.0* | 82.0 | 90.0 | 89.0 | 91.0 | 84.0
CSc1nsc(/C=C/Nc2ccc(C)cc2)c1C#N | 104.0 | 103.0 | 100.0 | 101.0 | 105.0 | 102.0
COC(=O)c1c(N2C(=O)[C@H]3[C@@H](C2=O)[C@]2(C(=O)Nc4ccccc42)N2CCC[C@@H]32)sc(C)c1C | 103.0 | 102.0 | 95.0 | 112.0 | 99.0 | 100.0
O=C(N/N=C/c1ccccc1)c1ccc(OCc2ccccc2)cc1 | 103.0 | 98.0 | 96.0 | 95.0 | 99.0 | 100.0
COc1cc2[nH]c(=S)nc(NC3CCCC3)c2cc1OC | 51.0* | 60.0* | 70.0* | 74.0* | 58.0* | 60.0*
CCN(Cc1ccccc1)c1ccc(/C=N/NS(=O)(=O)c2cccc([N+](=O)[O-])c2)cc1 | 104.0 | 103.0 | 100.0 | 111.0 | 101.0 | 105.0
COC(=O)c1c(N2C(=O)[C@H]3[C@@H](C2=O)[C@]2(C(=O)Nc4c(C)cc(C)cc42)N2CCC[C@@H]32)sc(C)c1C | 115.0 | 126.0*[activator] | 107.0 | 121.0*[activator] | 111.0 | 120.0*[activator]
O=C(Nc1cccc(-c2ccc3nncn3n2)c1)c1ccco1 | 77.0* | 87.0 | 89.0 | 91.0 | 86.0 | 85.0
COc1ccc(S(=O)(=O)N2CCCCC2)cc1NC(=O)c1ccc([N+](=O)[O-])o1 | 74.0* | 84.0 | 87.0 | 97.0 | 82.0 | 86.0
Cc1ccc(/C=C2\SC(=S)N(Cc3ccccc3)C2=O)o1 | 89.0 | 90.0 | 88.0 | 89.0 | 88.0 | 89.0
O=C(O)c1cccc(Oc2ccc([N+](=O)[O-])cc2)c1 | 141.0*[activator] | 121.0*[activator] | 120.0*[activator] | 115.0 | 127.0*[activator] | 117.0
CC(=O)OCC1OC(OC(C)=O)C(NC(=O)c2cccnc2)C(OC(C)=O)C1OC(C)=O (stereo unspecified) | 103.0 | 99.0 | 99.0 | 101.0 | 104.0 | 100.0
Cc1ccc(NCC(=O)c2ccccc2)cc1Cl | 91.0 | 88.0 | 92.0 | 82.0 | 93.0 | 78.0*
